{"source": "PubChem BioAssay (NCATS)", "note": "Records with an inconclusive call do not appear. Activity calls are given as the source filed them. The call rests on the fitted dose curve; in most records, active means well fitted inhibition curve with a large enough effect; inconclusive means small, poorly fitted or top-dose-only effect; inactive means no such curve, though single readings can be large or run the other way. On the % scale 0 is the no-effect control and ±100 the full control effect.", "data": [{"test_system": "Zika virus NS2B-NS3 protease (linked construct)", "test": "Primary screen NINDS Rhodamine qHTS for Zika virus inhibitors (AID 1347160); further: nearly all actives have a fitted effect of over 55% in size", "conditions": "purified NS2B-NS3 protease, Rhodamine110 substrate fluorescence; series mostly up to 57.1 µM; activity change, negative = inhibition: at the top concentration", "method_in_brief": "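Purified NS2B-NS3 protease with the NS2B hydrophilic domain joined by a flexible linker (25 nM) in 10 mM Tris-HCl pH 8.0, 0.01% Tween 20, preincubated 15 min at RT with compound; Rhodamine110 peptide substrate 1.5 µM; fluorescence change over 15 min; 4-parameter Hill fit.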", "values": [{"smiles": "CC1OC(O[C@H]2CC[C@@]3(C)C(CC[C@]4(C)C3CC=C3C5CC(C)(C)CC[C@]5(C(=O)OC5OC(CO)C(OC6OC(COC7OCC(O)C(O)C7O)C(O)C(O)C6O)C(O)C5O)CC[C@]34C)C2(C)C)C(O)C(O)C1OC1OCC(OC2OCC(O)C(O)C2O)C(O)C1O", "note": "(some centres undefined)", "activity change, negative = inhibition": "-22.7% [at 10.7 µM] (inactive)"}, {"smiles": "C/C=C/c1ccc2c(c1)[C@@H](C)[C@H](c1ccc(O)cc1)O2", "activity change, negative = inhibition": "2.87% (inactive)"}, {"smiles": "CC1CC2OC3(OC2C(C)(C)O)C1C1(C)CCC24CC25CCC(O[C@@H]2OC[C@@H](O)[C@H](O)[C@H]2O)C(C)(C)C5CC=C4C1(C)C3O", "note": "(some centres undefined)", "activity change, negative = inhibition": "-5.56% [at 15.1 µM] (inactive)"}, {"smiles": "Clc1cc2c(NC3CCCC3)nnc(-c3ccncc3)c2cc1Cl", "activity change, negative = inhibition": "-40.4% [at 15.1 µM] (inactive)"}, {"smiles": "COC(=O)N(C)c1c(N)nc(-c2nn(Cc3ccccc3F)c3ncccc23)nc1N", "outcome": "inactive"}, {"smiles": "Cc1cc2c(c(=O)[nH]1)OC(C(O)CC(C)C)O2", "note": "(centres undefined)", "activity change, negative = inhibition": "-18.4% (inactive)"}, {"smiles": "N#C[C@@H]1C[C@H](F)CN1C(=O)CNC1[C@H]2CN(C(=O)c3ccc(F)cc3)C[C@@H]12", "note": "(some centres undefined)", "activity change, negative = inhibition": "5.11% (inactive)"}, {"smiles": "C/C=C/C1=CC2=C(CO1)C(=O)C(C)(O)C(OC(=O)c1c(C)cc(OC)cc1O)C2", "note": "(centres undefined)", "activity change, negative = inhibition": "-4.67% [at 33.1 µM] (inactive)"}, {"smiles": "C=CC1(C)C=C2C(=O)OC(=O)C3=C(CCCC3(C)C)C2(O)CC1", "note": "(centres undefined)", "outcome": "inactive [at 33.1 µM]"}, {"smiles": "Cc1cc(N2CCN([C@@H]3CN[C@H](C(=O)N4CCSC4)C3)CC2)n(-c2ccccc2)n1", "activity change, negative = inhibition": "-17.4% (inactive)"}, {"smiles": "NC[C@@](O)(c1ccc(Cl)cc1)c1ccc(-c2cn[nH]c2)cc1", "activity change, negative = inhibition": "12.4% (inactive)"}, {"smiles": "C=C(C)C(=O)OC1CC2(C)OC(=CC2=O)C(=C)CC2OC(=O)C(COC)C12", "note": "(centres undefined)", "activity change, negative = inhibition": "-6.82% [at 33.1 µM] (inactive)"}, {"smiles": "O=C(/C=C\\n1cnc(-c2cc(C(F)(F)F)cc(C(F)(F)F)c2)n1)N1CC(F)(F)C1", "activity change, negative = inhibition": "7.45% (inactive)"}, {"smiles": "COc1ccc(/C=C/C(=O)O[C@H]2[C@H](O[C@H]3[C@@H]4C=CO[C@@H](O[C@@H]5O[C@H](CO)[C@@H](O)[C@H](O)[C@H]5O)[C@@H]4[C@@]4(CO)O[C@@H]34)O[C@@H](C)[C@H](O)[C@H]2OC(C)=O)cc1", "activity change, negative = inhibition": "24.7% [at 15.1 µM] (inactive)"}, {"smiles": "Cc1cc(Nc2ccc(NC(=O)c3ccc(Nc4ccnc5ccccc45)cc3)cc2)nc(N)n1", "activity change, negative = inhibition": "-7.83% (inactive)"}, {"smiles": "CC(C)=CCC[C@](C)(O[C@@H]1O[C@H](CO[C@@H]2O[C@H](CO)[C@@H](O)[C@H](O)[C@H]2O)[C@@H](O)[C@H](O)[C@H]1O)C1CC[C@]2(C)[C@@H]1[C@H](O)CC1[C@@]3(C)CC[C@H](O[C@@H]4O[C@H](CO)[C@@H](O)[C@H](O)[C@H]4O[C@@H]4O[C@H](CO)[C@@H](O)[C@H](O)[C@H]4O)C(C)(C)[C@@H]3CC[C@]12C", "note": "(some centres undefined)", "outcome": "inactive [at 15.1 µM]"}, {"smiles": "CC(C)(C#N)c1ccc(N2C(=O)OCc3cnc4ccc(-c5cnc6ccccc6c5)cc4c32)cc1", "activity change, negative = inhibition": "6.42% (inactive)"}, {"smiles": "C=C(C(=O)O)[C@@H]1CC[C@@]2(C)CC[C@H](O)[C@@]2(C(C)=O)C1", "activity change, negative = inhibition": "0.306% (inactive)"}, {"smiles": "CC(C)(O)c1ccc2c(c1)C(O)C[C@H]1[C@](C)(C(=O)O)CCC[C@]21C", "note": "(some centres undefined)", "activity change, negative = inhibition": "-21.5% [at 33.1 µM] (inactive)"}, {"smiles": "CC1(C)CCCC2(C)C(C(=O)O)=CCC12", "note": "(centres undefined)", "activity change, negative = inhibition": "20.7% (inactive)"}, {"smiles": "C=C1CCC2C(C)(C(=O)O)CCCC2(C)C1CCC(C)CC(=O)O", "note": "(centres undefined)", "activity change, negative = inhibition": "-15.5% [at 33.1 µM] (inactive)"}, {"smiles": "C/C=C/c1ccc(O[C@@H]2O[C@H](CO)[C@@H](O)[C@H](O)[C@H]2O)c(OC)c1", "activity change, negative = inhibition": "-12.2% [at 33.1 µM] (inactive)"}, {"smiles": "CC(=O)SCC(=O)c1ccc(NS(=O)(=O)c2ccc(OCCCN(C)C)cc2)nc1", "activity change, negative = inhibition": "-12.1% (inactive)"}, {"smiles": "C=C1CC[C@@H]2[C@](C)(CO[C@@H]3O[C@H](CO)[C@@H](O)[C@H](O)[C@H]3O)[C@H](O)CC[C@@]2(C)[C@@H]1C/C=C1/C(=O)OC[C@H]1O", "activity change, negative = inhibition": "4.88% [at 33.1 µM] (inactive)"}, {"smiles": "C/C=C/c1ccc2oc(-c3ccc(O)c(OC)c3)c(C)c2c1", "activity change, negative = inhibition": "-18.8% (inactive)"}, {"smiles": "CC(C)(O)/C=C/CC(C)(O)C1C(O)CC2(C)C3CCC4C(C)(C)C(=O)CCC4(C)C3CCC12C", "note": "(centres undefined)", "activity change, negative = inhibition": "-18.4% [at 33.1 µM] (inactive)"}, {"smiles": "CC12CCC3c4ccc(OC5OC(C(=O)O)C(O)C(O)C5O)cc4CCC3C1CCC2O", "note": "(centres undefined)", "activity change, negative = inhibition": "17.7% (inactive)"}, {"smiles": "Cc1csc(NC(=O)c2ccc(COc3cccc(Cl)c3)o2)n1", "activity change, negative = inhibition": "79.3% (inactive)"}, {"smiles": "C[C@@H]1CCC/C=C/[C@H]2CC(=O)C[C@@H]2[C@@H](O)/C=C/C(=O)O1", "activity change, negative = inhibition": "-16.2% (inactive)"}, {"smiles": "Cc1c2cc(c(C(=O)O)c1C)OC1OC(C(O)C(O)C1O)C(O)C(O)C1OC(O2)C(O)C(O)C1O", "note": "(centres undefined)", "activity change, negative = inhibition": "17.5% [at 33.1 µM] (inactive)"}, {"smiles": "Oc1ccc2nc(CN3CCC(Cc4ccccc4F)CC3)[nH]c2c1", "activity change, negative = inhibition": "91.4% (inactive)"}, {"smiles": "C[C@@H]1O[C@@H](O[C@H]2[C@H](O[C@H]3[C@H](O)[C@@H](C(=O)O)O[C@@H](O[C@H]4CC[C@@]5(C)C(CC[C@]6(C)C5CC[C@]57OC[C@@]8(CCC(C)(C)CC85)[C@H](O)C[C@]76C)C4(C)C)[C@@H]3O[C@@H]3O[C@H](CO)[C@@H](O[C@@H]4OC[C@@H](O)[C@H](O)[C@H]4O)[C@H](O)[C@H]3O)O[C@H](CO)[C@H](O)[C@@H]2O)[C@H](O)[C@H](O)[C@H]1O", "note": "(some centres undefined)", "activity change, negative = inhibition": "-19.8% [at 10.7 µM] (inactive)"}, {"smiles": "CC1OC(OC2C(O)C(OC3CCC4(C)C(CCC5(C)C4CC=C4C6CC(C)(COC7OC(CO)C(O)C(O)C7O)CC(O)C6(C)CCC45C)C3(C)C)OC(C(=O)O)C2O)C(O)C(O)C1OC1OCC(O)C(O)C1O", "note": "(centres undefined)", "activity change, negative = inhibition": "-26.7% [at 15.1 µM] (inactive)"}, {"smiles": "C=C1CCC2C(C)(C(=O)O)CCCC2(C)C1CC/C(=C\\CO)CO", "note": "(centres undefined)", "outcome": "inactive [at 33.1 µM]"}, {"smiles": "CC(C)CNCc1ccc(-c2ccccc2S(=O)(=O)N2CCCC2)cc1", "activity change, negative = inhibition": "29.3% (inactive)"}, {"smiles": "O=C1NC(=O)C(c2cn3c4c(cccc24)CCC3)C1c1c[nH]c2ccccc12", "note": "(centres undefined)", "activity change, negative = inhibition": "14.1% (inactive)"}, {"smiles": "CC1=C2C3OC(=O)C(C)C3(O)CCC2(C)CCC1O", "note": "(centres undefined)", "activity change, negative = inhibition": "-44.3% (inactive)"}, {"smiles": "C=C1CCC2C(C)(C)CCC[C@]2(C)[C@H]1C/C=C(\\CO)C(=O)C(=O)O", "note": "(some centres undefined)", "activity change, negative = inhibition": "-8.84% [at 33.1 µM] (inactive)"}, {"smiles": "COc1ccc(C[C@H](N)C(=O)N[C@@H]2[C@H](O)[C@H](n3cnc4c(N(C)C)ncnc43)O[C@@H]2CO)cc1", "activity change, negative = inhibition": "75.6% (inactive)"}]}]}
